Assays:
[1] = biological target: Sphingosine kinase 1 (Homo sapiens) (UniProt Q9NYA1); settings: at 1 µM;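 note: mean SPHK1 inhibition value reported from the GSK PKIS kinase panel screen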
[2] = biological target: T1, Sphingosine kinase 2 (Homo sapiens) (UniProt Q9NRA0); settings: at 0.1 µM
T1 sequence (whole entry): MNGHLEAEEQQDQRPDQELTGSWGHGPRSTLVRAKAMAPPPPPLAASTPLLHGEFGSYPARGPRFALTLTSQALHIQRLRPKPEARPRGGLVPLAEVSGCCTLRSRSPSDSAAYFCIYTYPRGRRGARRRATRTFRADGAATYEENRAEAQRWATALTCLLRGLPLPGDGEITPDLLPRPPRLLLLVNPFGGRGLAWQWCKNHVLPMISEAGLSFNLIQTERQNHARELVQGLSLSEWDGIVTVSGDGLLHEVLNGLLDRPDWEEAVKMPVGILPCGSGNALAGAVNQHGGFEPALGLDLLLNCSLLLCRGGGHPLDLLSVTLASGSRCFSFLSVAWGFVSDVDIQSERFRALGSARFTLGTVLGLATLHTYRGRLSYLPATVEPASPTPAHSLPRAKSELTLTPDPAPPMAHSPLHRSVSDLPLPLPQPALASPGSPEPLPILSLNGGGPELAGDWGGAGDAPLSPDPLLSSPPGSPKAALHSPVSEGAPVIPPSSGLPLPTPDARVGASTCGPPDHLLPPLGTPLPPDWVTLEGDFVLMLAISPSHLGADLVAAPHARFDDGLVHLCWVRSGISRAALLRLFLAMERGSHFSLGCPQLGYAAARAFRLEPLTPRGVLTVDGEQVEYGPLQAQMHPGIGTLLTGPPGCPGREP

[3] = biological target: T1, Sphingosine kinase 2 (Homo sapiens); settings: at 1 µM
[4] = biological target: Casein kinase II subunit alpha (Homo sapiens) (UniProt P68400); settings: at 0.1 µM
Sequence of Casein kinase II subunit alpha (Homo sapiens) (P68400 whole entry, looked up): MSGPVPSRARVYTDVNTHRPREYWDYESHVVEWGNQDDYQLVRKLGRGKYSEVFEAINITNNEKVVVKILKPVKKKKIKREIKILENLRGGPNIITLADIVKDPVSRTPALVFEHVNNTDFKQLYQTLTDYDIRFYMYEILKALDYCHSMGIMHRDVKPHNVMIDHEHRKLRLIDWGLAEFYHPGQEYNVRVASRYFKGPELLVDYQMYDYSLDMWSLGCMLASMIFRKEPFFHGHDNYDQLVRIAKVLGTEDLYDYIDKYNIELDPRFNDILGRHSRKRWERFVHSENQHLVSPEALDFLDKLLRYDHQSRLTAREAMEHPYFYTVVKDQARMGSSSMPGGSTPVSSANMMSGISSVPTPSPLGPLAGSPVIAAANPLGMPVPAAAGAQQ

[5] = biological target: Casein kinase II subunit alpha (Homo sapiens) (UniProt P68400); settings: at 1 µM
[6] = biological target: T2, Inhibitor of nuclear factor kappa-B kinase subunit alpha (Homo sapiens) (UniProt O15111); settings: at 0.1 µM
T2 sequence (whole entry): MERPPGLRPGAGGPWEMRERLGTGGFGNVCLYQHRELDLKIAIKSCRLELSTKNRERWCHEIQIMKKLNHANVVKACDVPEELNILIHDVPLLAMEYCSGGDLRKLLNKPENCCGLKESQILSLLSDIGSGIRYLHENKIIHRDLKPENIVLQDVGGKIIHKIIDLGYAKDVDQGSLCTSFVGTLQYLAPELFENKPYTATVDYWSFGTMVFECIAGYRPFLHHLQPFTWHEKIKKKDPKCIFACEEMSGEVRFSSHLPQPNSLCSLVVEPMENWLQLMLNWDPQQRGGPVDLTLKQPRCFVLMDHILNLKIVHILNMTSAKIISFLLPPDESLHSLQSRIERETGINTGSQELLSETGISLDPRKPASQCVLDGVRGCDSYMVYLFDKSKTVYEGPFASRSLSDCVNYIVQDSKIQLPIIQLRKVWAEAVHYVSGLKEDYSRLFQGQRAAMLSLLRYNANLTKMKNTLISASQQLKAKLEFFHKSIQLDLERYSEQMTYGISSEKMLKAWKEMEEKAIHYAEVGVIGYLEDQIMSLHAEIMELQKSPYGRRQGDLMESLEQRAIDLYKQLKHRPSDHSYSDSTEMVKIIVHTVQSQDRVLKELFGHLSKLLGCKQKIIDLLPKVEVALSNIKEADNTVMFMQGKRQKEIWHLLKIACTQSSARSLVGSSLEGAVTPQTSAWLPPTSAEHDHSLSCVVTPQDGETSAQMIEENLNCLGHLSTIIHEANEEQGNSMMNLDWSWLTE

[7] = biological target: T2, Inhibitor of nuclear factor kappa-B kinase subunit alpha (Homo sapiens); settings: at 1 µM
[8] = biological target: T3, Inhibitor of nuclear factor kappa-B kinase subunit beta (Homo sapiens) (UniProt O14920); settings: at 0.1 µM
T3 sequence (whole entry): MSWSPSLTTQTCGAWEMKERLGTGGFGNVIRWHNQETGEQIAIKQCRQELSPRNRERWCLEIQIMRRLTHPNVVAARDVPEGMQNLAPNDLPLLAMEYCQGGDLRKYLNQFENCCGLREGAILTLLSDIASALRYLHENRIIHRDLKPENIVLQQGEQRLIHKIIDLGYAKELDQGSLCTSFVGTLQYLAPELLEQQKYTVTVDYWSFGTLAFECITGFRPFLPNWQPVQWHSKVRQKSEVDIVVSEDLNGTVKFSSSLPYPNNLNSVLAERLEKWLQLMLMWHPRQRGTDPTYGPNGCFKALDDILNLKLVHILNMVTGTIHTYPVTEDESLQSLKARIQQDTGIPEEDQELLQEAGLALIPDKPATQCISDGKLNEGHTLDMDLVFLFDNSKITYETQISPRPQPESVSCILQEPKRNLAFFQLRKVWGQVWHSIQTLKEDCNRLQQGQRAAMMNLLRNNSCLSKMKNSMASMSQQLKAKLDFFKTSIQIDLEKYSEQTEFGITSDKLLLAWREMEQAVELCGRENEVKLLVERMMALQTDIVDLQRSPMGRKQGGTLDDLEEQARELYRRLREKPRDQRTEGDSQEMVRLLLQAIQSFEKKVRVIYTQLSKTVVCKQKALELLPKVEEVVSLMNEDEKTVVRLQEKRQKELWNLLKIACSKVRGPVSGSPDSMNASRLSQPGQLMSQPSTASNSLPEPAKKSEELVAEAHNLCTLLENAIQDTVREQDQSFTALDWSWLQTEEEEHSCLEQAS

[9] = biological target: T3, Inhibitor of nuclear factor kappa-B kinase subunit beta (Homo sapiens); settings: at 1 µM
[10] = biological target: T4, Inhibitor of nuclear factor kappa-B kinase subunit epsilon (Homo sapiens) (UniProt Q14164); settings: at 0.1 µM
T4 sequence (whole entry): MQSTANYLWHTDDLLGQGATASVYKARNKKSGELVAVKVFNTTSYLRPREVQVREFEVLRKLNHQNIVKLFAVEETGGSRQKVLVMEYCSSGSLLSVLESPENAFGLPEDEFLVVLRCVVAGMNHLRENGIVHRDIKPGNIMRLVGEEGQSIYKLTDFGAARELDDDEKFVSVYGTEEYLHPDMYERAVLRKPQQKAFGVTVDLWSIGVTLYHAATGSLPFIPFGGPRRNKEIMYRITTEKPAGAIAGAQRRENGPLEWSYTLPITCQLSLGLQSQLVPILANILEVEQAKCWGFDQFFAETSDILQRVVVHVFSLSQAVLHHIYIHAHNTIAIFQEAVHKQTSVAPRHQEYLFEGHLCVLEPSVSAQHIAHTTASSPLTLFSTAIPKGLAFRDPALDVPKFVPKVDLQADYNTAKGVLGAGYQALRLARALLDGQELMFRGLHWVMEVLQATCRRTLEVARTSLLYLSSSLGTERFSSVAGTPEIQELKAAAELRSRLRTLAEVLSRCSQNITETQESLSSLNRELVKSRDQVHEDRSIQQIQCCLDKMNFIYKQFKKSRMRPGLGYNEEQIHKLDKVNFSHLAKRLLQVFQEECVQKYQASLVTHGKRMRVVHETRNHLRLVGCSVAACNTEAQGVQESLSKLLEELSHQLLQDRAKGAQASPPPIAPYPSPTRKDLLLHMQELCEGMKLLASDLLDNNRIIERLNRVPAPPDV

[11] = biological target: T4, Inhibitor of nuclear factor kappa-B kinase subunit epsilon (Homo sapiens); settings: at 1 µM
[12] = biological target: T5, Serine/threonine-protein kinase Nek1 (Homo sapiens) (UniProt Q96PY6); settings: at 0.1 µM
T5 sequence (whole entry): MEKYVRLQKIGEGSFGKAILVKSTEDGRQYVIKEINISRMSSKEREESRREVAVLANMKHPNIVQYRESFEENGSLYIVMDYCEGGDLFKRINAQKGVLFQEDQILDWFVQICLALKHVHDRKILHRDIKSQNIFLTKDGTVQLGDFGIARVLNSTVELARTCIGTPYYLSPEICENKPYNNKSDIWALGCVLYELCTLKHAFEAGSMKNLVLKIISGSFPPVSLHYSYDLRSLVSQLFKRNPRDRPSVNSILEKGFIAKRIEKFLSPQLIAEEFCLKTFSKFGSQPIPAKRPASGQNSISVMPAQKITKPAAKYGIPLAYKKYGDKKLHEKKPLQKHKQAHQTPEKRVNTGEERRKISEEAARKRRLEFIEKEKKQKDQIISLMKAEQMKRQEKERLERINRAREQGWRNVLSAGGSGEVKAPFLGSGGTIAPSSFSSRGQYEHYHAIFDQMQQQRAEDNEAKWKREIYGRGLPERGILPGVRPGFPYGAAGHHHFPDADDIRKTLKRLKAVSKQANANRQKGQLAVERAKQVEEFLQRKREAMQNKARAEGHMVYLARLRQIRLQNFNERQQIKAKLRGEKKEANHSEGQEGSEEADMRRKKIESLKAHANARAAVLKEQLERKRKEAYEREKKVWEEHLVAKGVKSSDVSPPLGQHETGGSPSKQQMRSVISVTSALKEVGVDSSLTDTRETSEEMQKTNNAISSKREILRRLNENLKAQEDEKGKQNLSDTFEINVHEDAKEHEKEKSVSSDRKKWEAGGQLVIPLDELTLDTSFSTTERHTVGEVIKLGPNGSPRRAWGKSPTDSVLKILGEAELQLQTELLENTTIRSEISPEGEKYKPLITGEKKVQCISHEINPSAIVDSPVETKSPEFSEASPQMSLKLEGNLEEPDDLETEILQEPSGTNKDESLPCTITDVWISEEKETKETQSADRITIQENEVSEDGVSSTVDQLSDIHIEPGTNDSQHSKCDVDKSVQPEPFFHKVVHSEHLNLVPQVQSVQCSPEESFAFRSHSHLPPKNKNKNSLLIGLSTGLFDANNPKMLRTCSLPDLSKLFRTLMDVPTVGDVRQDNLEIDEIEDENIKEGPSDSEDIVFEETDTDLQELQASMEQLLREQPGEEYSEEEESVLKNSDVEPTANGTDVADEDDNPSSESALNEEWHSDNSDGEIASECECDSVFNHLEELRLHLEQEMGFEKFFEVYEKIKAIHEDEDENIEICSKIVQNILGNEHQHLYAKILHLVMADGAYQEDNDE

[13] = biological target: T5, Serine/threonine-protein kinase Nek1 (Homo sapiens); settings: at 1 µM
[14] = biological target: T6, Serine/threonine-protein kinase Nek2 (Homo sapiens) (UniProt P51955); settings: at 0.1 µM
T6 sequence (whole entry): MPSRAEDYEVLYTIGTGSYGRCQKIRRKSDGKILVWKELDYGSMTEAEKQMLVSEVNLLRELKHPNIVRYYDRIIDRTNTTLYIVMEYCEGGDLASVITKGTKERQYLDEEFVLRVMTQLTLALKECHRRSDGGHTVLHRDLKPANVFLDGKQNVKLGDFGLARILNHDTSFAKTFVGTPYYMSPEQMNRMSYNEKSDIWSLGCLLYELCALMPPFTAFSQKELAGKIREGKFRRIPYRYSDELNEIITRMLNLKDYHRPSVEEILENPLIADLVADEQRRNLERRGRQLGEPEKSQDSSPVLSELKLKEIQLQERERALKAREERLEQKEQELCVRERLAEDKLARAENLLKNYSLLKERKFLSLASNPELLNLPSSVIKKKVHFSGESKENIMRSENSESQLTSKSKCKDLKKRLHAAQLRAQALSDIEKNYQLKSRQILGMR

[15] = biological target: T6, Serine/threonine-protein kinase Nek2 (Homo sapiens); settings: at 1 µM
[16] = biological target: Serine/threonine-protein kinase Nek6 (Homo sapiens) (UniProt Q9HC98); settings: at 0.1 µM
Sequence of Serine/threonine-protein kinase Nek6 (Homo sapiens) (Q9HC98 whole entry): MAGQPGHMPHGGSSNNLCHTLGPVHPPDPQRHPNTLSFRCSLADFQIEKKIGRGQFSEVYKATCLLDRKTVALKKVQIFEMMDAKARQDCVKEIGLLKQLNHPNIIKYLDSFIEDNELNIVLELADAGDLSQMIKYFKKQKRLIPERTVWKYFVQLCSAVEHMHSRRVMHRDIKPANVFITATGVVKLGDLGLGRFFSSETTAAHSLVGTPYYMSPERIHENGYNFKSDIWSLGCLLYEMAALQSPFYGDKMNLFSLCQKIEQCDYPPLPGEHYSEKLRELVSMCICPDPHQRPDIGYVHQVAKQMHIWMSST

[17] = biological target: Serine/threonine-protein kinase Nek6 (Homo sapiens) (UniProt Q9HC98); settings: at 1 µM
[18] = biological target: Serine/threonine-protein kinase Nek7 (Homo sapiens) (UniProt Q8TDX7); settings: at 0.1 µM
Sequence of Serine/threonine-protein kinase Nek7 (Homo sapiens) (Q8TDX7 whole entry, looked up): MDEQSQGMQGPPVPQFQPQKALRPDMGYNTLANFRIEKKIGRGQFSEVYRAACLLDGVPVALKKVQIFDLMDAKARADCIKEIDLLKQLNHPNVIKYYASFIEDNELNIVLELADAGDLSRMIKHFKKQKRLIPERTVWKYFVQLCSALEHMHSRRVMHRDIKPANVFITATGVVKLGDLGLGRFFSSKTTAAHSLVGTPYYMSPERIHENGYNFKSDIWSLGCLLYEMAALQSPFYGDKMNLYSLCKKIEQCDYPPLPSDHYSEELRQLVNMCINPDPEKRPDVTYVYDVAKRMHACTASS

[19] = biological target: Serine/threonine-protein kinase Nek7 (Homo sapiens) (UniProt Q8TDX7); settings: at 1 µM
[20] = biological target: T7, Serine/threonine-protein kinase Nek9 (Homo sapiens) (UniProt Q8TD19); settings: at 0.1 µM;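 note: reported value is the mean percent inhibition of NEK9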
T7 sequence (whole entry): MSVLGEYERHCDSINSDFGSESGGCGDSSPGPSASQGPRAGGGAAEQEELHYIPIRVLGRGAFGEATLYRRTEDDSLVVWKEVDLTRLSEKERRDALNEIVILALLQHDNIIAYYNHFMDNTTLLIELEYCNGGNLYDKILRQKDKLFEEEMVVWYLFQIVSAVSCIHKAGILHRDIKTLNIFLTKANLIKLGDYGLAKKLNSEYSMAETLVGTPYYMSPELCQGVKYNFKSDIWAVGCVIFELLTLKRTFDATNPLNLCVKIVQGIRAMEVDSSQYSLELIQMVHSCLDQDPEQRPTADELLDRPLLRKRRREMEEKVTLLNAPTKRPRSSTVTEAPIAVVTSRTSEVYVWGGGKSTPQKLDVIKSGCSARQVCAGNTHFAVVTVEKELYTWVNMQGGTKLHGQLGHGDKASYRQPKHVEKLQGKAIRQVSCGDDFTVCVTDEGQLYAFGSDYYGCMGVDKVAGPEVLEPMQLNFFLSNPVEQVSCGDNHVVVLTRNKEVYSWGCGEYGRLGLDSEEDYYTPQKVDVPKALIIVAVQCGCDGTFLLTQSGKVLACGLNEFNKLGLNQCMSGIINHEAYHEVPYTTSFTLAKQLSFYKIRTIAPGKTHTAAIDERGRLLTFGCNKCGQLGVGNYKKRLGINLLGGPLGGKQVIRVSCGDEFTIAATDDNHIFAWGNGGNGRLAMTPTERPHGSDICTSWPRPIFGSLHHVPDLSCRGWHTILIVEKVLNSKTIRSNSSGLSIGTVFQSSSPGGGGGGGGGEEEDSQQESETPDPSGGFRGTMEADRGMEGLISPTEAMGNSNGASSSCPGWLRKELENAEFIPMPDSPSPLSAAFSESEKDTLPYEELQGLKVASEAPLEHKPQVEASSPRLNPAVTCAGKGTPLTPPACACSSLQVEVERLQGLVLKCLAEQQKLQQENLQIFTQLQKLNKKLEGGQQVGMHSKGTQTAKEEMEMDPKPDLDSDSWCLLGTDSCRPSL

Sequence of Sphingosine kinase 1 (Homo sapiens) (Q9NYA1 whole entry): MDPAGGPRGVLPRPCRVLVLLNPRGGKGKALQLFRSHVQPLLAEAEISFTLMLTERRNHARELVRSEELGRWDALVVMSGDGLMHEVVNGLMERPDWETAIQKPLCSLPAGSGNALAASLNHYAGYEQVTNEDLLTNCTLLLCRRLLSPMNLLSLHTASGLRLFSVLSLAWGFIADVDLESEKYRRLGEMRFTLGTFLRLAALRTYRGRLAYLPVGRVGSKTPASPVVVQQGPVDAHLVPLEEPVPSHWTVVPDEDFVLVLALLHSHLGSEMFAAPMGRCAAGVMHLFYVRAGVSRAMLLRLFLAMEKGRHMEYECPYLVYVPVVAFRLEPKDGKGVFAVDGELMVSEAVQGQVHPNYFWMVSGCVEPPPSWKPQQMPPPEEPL

Work on `Nc1ccc(C#Cc2cncnc2Nc2ccc(OCc3cccc(F)c3)c(Cl)c2)cc1` yielded an inhibition [1] of -2.59%, an inhibition [2] of -3.76% and an inhibition [3] of 0%. For the same compound, the inhibition [4] was 4.6%, the inhibition [5] was 2.02% and the inhibition [6] was 0.36%. It also gave an inhibition [7] of 2.27%, an inhibition [8] of 4.1% and an inhibition [9] of 4.66%. For the same compound, the inhibition [10] was 3.63%, the inhibition [11] was 4.07% and the inhibition [12] was 3.38%. The inhibition [13] was 2.7%, the inhibition [14] was 3.5% and the inhibition [15] was 3.39%. The inhibition [16] was 2.73%, the inhibition [17] was 0.63% and the inhibition [18] was 1.31%. For the same compound, the inhibition [19] was 1.32% and the inhibition [20] was 3.62%.

From ChEMBL document CHEMBL1961873, “Compounds: GSK PKIS; Assays: Nanosyn kinase panel” (2012)
